Experimental data: PubChem BioAssay (NCI)
The panel holds about 79,000 compounds, 15% with a hit somewhere; the sample as a whole holds those more often. A number with no mark means an inactive call. Active and inactive are the calls of the source. Rule as the data show it: active = growth inhibition above about 70%; inactive = the rest.

Experiments:
[1] = NCI Yeast Anticancer Drug Screen. Data for the rad50 strain (AID 155);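 also: 0% = growth of vehicle-only cultures of the same strain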; conditions: S. cerevisiae rad50 strain growth inhibition, active compounds read high
How it was run: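 Compounds were tested on a yeast strain with an engineered DNA damage repair alteration; the reported value is growth inhibition normalised to vehicle treatment.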

[2] = NCI Yeast Anticancer Drug Screen. Data for the mec2-1 strain (AID 157); conditions: S. cerevisiae mec2-1 strain, active compounds read high
How it was run: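 Strain: mec2-1 (DNA repair/cell cycle alteration). Compound exposure, then growth measured; inhibition expressed relative to vehicle.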

[3] = NCI Yeast Anticancer Drug Screen. Data for the sgs1 mgt1 strain (AID 161);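 also: 0% = growth of cultures given vehicle only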; conditions: S. cerevisiae sgs1 mgt1 strain, active compounds read high
How it was run: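 Inhibition of yeast growth, normalised to vehicle-treated controls, is reported for a strain bearing genetic alterations in DNA damage repair.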

[4] = NCI Yeast Anticancer Drug Screen. Data for the cln2 rad14 strain (AID 165);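 also: 0% = growth equal to vehicle treated cultures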; conditions: S. cerevisiae cln2 rad14 strain, active compounds read high
How it was run: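 Compounds are applied to the cln2 rad14 yeast strain, and growth is then compared with that of vehicle-treated cultures to give inhibition.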

[5] = NCI Yeast Anticancer Drug Screen. Data for the bub3 strain (AID 167); conditions: S. cerevisiae bub3 mutant strain, active compounds read high
How it was run: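 Growth of a checkpoint-deficient yeast mutant is measured after compound exposure. Values represent inhibition relative to vehicle.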

[6] = NCI Yeast Anticancer Drug Screen. Data for the mlh1 rad18 strain (AID 175); conditions: S. cerevisiae mlh1 rad18 strain growth inhibition, active compounds read high
How it was run: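 Read-out is yeast growth inhibition, calculated against vehicle-only controls. The compound was applied to a strain engineered with DNA damage repair alterations.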

[7] = at 5.0 µM (retest, dose inferred, filed as 0.5)
[8] = at 50.0 µM (retest, dose inferred, filed as 5.0)

| Structure (SMILES) | growth inhibition [1, 7] | growth inhibition [1, 8] | growth inhibition ([1]; at 50.0 µM) | growth inhibition [2, 7] | growth inhibition [2, 8] | growth inhibition ([2]; at 50.0 µM) | growth inhibition [3, 7] | growth inhibition [3, 8] | growth inhibition ([3]; at 50.0 µM) | growth inhibition [4, 7] | growth inhibition [4, 8] | growth inhibition ([4]; at 50.0 µM) | growth inhibition [5, 7] | growth inhibition [5, 8] | growth inhibition ([5]; at 50.0 µM) | growth inhibition [6, 7] | growth inhibition [6, 8] | growth inhibition ([6]; at 50.0 µM) |
| --- | --- | --- | --- | --- | --- | --- | --- | --- | --- | --- | --- | --- | --- | --- | --- | --- | --- | --- |
| O=C(O)C(=O)Cc1ccc(O)cc1 | -18% | -30% | 68.2% | -20% | -25% | 12.7% | -10% | -26% | 57% | -5% | 7% | 49.1% | -24% | -20% | 70.7% (active) | -48% | -69% | 61% |
| CC(=O)OC1OC2C(NC(=O)OC(C)(C)C)C1CC2(OCc1ccccc1)OCc1ccccc1 (stereo not given) | 35% | 35% | 23.6% | 25% | 25% | -24.4% | 29% | 29% | -3.2% | 8% | 8% | 9.6% | 18% | 18% | -12.8% | 28% | 28% | 9% |
| O=C1/C(=C/c2ccc(Cl)cc2)CCC/C1=C\c1ccc(O)c(CN2CCCCC2)c1 | 31% | 52% | 2.4% | 2% | 17% | 1.75% | 7% | 20% | 69% | 7% | 24% | 51.9% | -48% | 17% | 72.3% (active) | 16% | 20% | 90.6% (active) |
| O=Cc1ccc(/C=N\Nc2ccccc2)cc1 | 1% | 12% | 82.3% (active) | -5% | 0% | 33.2% | -3% | -4% | 41.9% | 1% | 7% | 34.1% | -1% | 12% | -9.55% | 4% | 30% | 92.3% (active) |
| CCCC(O)CNCc1ccc(N(C)C)cc1 (stereo not given) | -2% | 7% | 30.1% | -3% | 6% | -4.1% | -3% | -29% | 75.6% (active) | 6% | 3% | 63.9% | -1% | 5% | 46.7% | -17% | 16% | 41.8% |
| CC1CN(CC2CCCCCCCCCCC2=O)CC(C)O1 (stereo not given) | 59% | 74% (active) | 73.5% (active) | 25% | 45% | 65.5% | 52% | 53% | 83.8% (active) | 62% | 59% | 60.4% | 67% | 79% (active) | 75.8% (active) | 74% (active) | 86% (active) | 69.9% |
| CC(C)N=Cc1cc(I)cc(I)c1O.CC(C)N=Cc1cc(I)cc(I)c1O.[Co] | 99% (active) | 99% (active) | 96.8% (active) | 99% (active) | 99% (active) | 97.6% (active) | 99% (active) | 99% (active) | 97.2% (active) | 98% (active) | 98% (active) | 96.1% (active) | 98% (active) | 99% (active) | 96.5% (active) | 99% (active) | 99% (active) | 97% (active) |
| COc1ccc(C(c2ccc(C(C)C)cc(OC)c2=O)c2ccc(C(C)C)cc(OC)c2=O)cc1 | 7% | 54% | 22.4% | -1% | 39% | 42.2% | 6% | 61% | 13.2% | -2% | 37% | 10.2% | 0% | 16% | 9% | -4% | 41% | 29.2% |
| CCC(C)n1c(C)nc2c(N)cc(C(F)(F)F)cc21 (stereo not given) | 0% | 11% | 74% (active) | 3% | 30% | 95.8% (active) | 4% | 38% | 93.7% (active) | 1% | 8% | 98.8% (active) | -4% | 9% | 98% (active) | 0% | 28% | 94.5% (active) |
| CC(=O)/C(=C\c1cccs1)C(=O)CCN(C)C | 11% | 25% | 9.05% | 15% | 28% | 17.2% | 10% | 29% | 34% | 20% | 27% | 19.5% | 4% | 23% | -2.2% | 22% | 30% | 50.1% |
| C/C=C(\C)[C@H](O)C(COCc1ccccc1)NS(=O)(=O)c1ccc(C)cc1 (stereo not given in full) | -5% | 44% | 30.1% | -3% | 26% | 98.5% (active) | -7% | 43% | 36.8% | -2% | 47% | 22.6% | -3% | 51% | 97.5% (active) | -4% | 36% | 58.5% |
| NC(=S)Nc1c(Br)cc(Br)cc1Br | -1% | 91% (active) | 62.5% | 1% | 90% (active) | 33.5% | -1% | 84% (active) | 34.8% | 3% | 88% (active) | 23.1% | -6% | 80% (active) | 74% (active) | 2% | 88% (active) | 47% |
| COc1ccc(CSC(=S)Nc2ccc(Cl)c(C(F)(F)F)c2)cc1 | 27% | 30% | 89.7% (active) | 15% | 16% | 90.2% (active) | 43% | 49% | 89% (active) | 44% | 38% | 88.7% (active) | 47% | 63% | 88.3% (active) | 17% | 21% | 87.2% (active) |
| COc1cccc(NC(=S)NC2CC(C)CC(C)(C)C2)c1 (stereo not given) | 24% | 94% (active) | 86.5% (active) | -11% | 85% (active) | 89.3% (active) | -1% | 94% (active) | 89.8% (active) | 30% | 90% (active) | 86.2% (active) | 8% | 93% (active) | 89.2% (active) | -7% | 93% (active) | 84.8% (active) |
| COC(=O)CCc1c(Cc2ccc[nH]2)[nH]c(C(=O)OCc2ccccc2)c1C | -20% | 91% (active) | 55% | -12% | 92% (active) | 71% (active) | -12% | 94% (active) | 69% | -32% | 95% (active) | 77.5% (active) | -35% | 92% (active) | 76.3% (active) | -5% | 94% (active) | 74.8% (active) |
| Oc1ccc(C2CCCCC2)c(O)c1 | -2% | 42% | 75.5% (active) | 2% | 53% | 61.4% | 7% | 37% | 66% | 30% | 45% | 65.8% | 7% | 66% | 67.3% | 2% | 72% (active) | 65.8% |
| Oc1ccccc1N=CC1CCCCC1 | -61% | 40% | 69% | -27% | -24% | 37.1% | -33% | -23% | 28.4% | -53% | -31% | 17% | 9% | 46% | 74% (active) | -32% | 20% | 66.2% |
| CC(C)C(Sc1nc(-c2ccccc2)c(-c2ccccc2)[nH]1)C(=O)NN (stereo not given) | -7% | 91% (active) | 90.2% (active) | -36% | 96% (active) | 33.4% | -3% | 94% (active) | 91.5% (active) | 17% | 98% (active) | 90% (active) | 29% | 98% (active) | 89% (active) | -11% | 96% (active) | 89.4% (active) |
| O=C1OC2=C(CCc3nc(-c4ccccc4)sc32)C(N(c2ccccc2)c2ccccc2)C1(Cl)Cl (stereo not given) | -4% | 11% | 63.6% | -5% | 12% | 41.8% | 1% | 19% | 73% (active) | -13% | -15% | 60.1% | 0% | -3% | 49% | 2% | 9% | 68.7% |
| CCc1ccc2c(-c3ccccc3)c3ccccc3c(-c3ccccc3)c2c1 | 0% | -4% | -7.9% | 3% | -10% | -5.6% | 1% | 6% | -9.25% | -4% | -11% | 34.9% | -4% | -8% | 7.35% | -1% | -8% | 0.05% |
| Cc1cc(O)c(C(=O)/C=C/c2ccnc3ccccc23)c(=O)o1 | -7% | 5% | -9.7% | -17% | -1% | -6.65% | 6% | 20% | -2% | 11% | 8% | -13.4% | 22% | 8% | -4.8% | 15% | 8% | -23.2% |
| CN(C)CCCCN1c2ccccc2Sc2ccc(C(=O)c3ccccc3)cc21 | 0% | 65% | 99.8% (active) | -2% | 81% (active) | 99.8% (active) | 3% | 79% (active) | 99.8% (active) | 2% | 70% (active) | 99.3% (active) | 4% | 77% (active) | 99.7% (active) | 0% | 82% (active) | 99.6% (active) |
| CC1(c2ccc(Cl)cc2)OC(=O)c2c1ccc1ccccc21 (stereo not given) | 13% | 55% | 97.7% (active) | -1% | 53% | 93.6% (active) | 7% | 55% | 98% (active) | 2% | 47% | 88.8% (active) | 22% | 52% | 97.8% (active) | -1% | 75% (active) | 96% (active) |
| Cc1coc(C)c1C(=S)Nc1ccc(Cl)c(C(=O)OC(C)C)c1 | 6% | 81% (active) | 84% (active) | -8% | 77% (active) | 82.5% (active) | -3% | 81% (active) | 85.2% (active) | 20% | 88% (active) | 81.8% (active) | -15% | 87% (active) | 82.9% (active) | -9% | 86% (active) | 81.6% (active) |
| Cc1[nH]c2ccccc2c1-c1ccccc1 | -126% | 98% (active) | 99.5% (active) | -48% | 99% (active) | 99.6% (active) | -65% | 98% (active) | 99.5% (active) | -53% | 99% (active) | 99% (active) | -62% | 98% (active) | 99.4% (active) | -122% | 98% (active) | 99.5% (active) |
